PHOSPHO1 block – blocks human PHOSPHO1 phosphatase activity | 290,000 tested, 1.1% active | recombinant PHOSPHO1, absorbance phosphatase assay | inhibition, % at 13.3 µM | Q8TCT1; in the data active means inhibition above about 60%
PABP1 MLLE inh – blocks PAM2 peptide binding to the PABP1 MLLE domain; P11940; GST-MLLE / FITC-PAM2 fluorescence polarization; AID 588489; 360,000 tested, 0.36% active; inhibition, % at 20 µM; in the data active means inhibition above about 35%, passing the limit was not always enough
eIF4H FP inh – inhibitors of RNA binding by human eIF4H; eIF4H fluorescence polarization binding assay; inhibition, % at 35 µM; 290,000 tested, 0.94% active;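 further: calls also rest on retests at 20 µM and on dose response follow-up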
AI-2 QS modul – modulators of Vibrio harveyi AI-2 quorum sensing system; Vibrio harveyi JMH597 AI-2 luminescence/OD600 ratio, 9 h; hits give low values; strain lacks LuxN and CqsS sensors; 0 = neutral-control median; 300,000 tested, 0.4% active; activity change, % at 7.5 µM; in the data active means activity change below about -75%, passing the limit was not always enough; inconclusive means no clear call, values can overlap the other calls;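 further: luminescence divided by OD600 gain over 9 h not by final OD600 alone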
PABP FP inh – blocks human PABP binding to poly(A) RNA. fluorescence polarization. 290,000 tested, 1% active. calls only at 35 µM. P11940. AID 2014;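 further: calls also rest on retests at 20 µM and on dose response follow-up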
ABCB6 inh MLPCN – blocks the human ABCB6 transporter; Q9NP58; 360,000 tested, 0.19% active; K562-ABCB6 porphyrin accumulation, flow cytometry, 1 h; hits give low values; fluorescence ratio to DMSO, % at 10 µM;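 active means fluorescence ratio to DMSO below 75%, the collection mean minus 3 SD; inconclusive means too few cells collected in the well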;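 further: signal is porphyrin accumulated inside mitochondria; lower ratio means ABCB6 inhibition with less porphyrin fluorescence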
Target sequence (Q9NP58 whole entry, looked up): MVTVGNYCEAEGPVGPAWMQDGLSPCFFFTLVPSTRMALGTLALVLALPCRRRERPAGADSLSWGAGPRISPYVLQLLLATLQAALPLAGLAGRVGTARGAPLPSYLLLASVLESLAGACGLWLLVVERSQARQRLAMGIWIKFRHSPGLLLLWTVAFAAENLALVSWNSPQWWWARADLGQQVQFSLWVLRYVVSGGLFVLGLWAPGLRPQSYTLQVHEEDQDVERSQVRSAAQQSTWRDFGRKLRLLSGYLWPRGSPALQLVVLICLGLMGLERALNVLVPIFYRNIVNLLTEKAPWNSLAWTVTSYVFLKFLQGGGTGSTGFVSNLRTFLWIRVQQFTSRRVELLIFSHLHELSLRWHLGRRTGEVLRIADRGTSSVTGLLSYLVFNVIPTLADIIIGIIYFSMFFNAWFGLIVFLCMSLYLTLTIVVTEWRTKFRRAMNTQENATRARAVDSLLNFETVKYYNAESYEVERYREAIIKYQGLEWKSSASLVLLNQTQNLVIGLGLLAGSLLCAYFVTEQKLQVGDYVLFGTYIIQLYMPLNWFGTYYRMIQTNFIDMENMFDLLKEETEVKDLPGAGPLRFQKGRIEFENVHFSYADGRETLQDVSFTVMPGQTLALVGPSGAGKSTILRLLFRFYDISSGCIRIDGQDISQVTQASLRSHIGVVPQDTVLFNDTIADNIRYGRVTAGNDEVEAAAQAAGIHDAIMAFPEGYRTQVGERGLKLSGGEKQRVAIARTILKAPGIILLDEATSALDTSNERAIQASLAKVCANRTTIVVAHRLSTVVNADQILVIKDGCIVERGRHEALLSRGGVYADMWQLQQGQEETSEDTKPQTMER
Large screens that a line does not name were inactive. In the library only some 2.6% were active in any assay of this set; here they are far more common. Unless noted, how the calls were made is not given here.

Cc1cccc(NS(=O)(=O)c2ccc(-c3ccc(=O)[nH]n3)o2)c1	none
Cc1cccnc1NCc1ccc(O)c2ncccc12	PHOSPHO1 block 78
CCNC(=S)NS(=O)(=O)c1ccc(C)cc1	PABP1 MLLE inh 41
C=CCn1c(COc2ccc(OC)cc2)nnc1SCn1nnc2ccccc2c1=O	eIF4H FP inh active, PABP FP inh active
COc1ccc(Nc2nnc(SCC3CCCCO3)s2)cc1 (stereo not given)	none
COc1ccc(S(=O)(=O)N2CCCCC2c2cc(C(=O)NCc3cccnc3)no2)cc1 (stereo not given)	none (no result: PHOSPHO1 block, eIF4H FP inh, AI-2 QS modul, PABP FP inh)
Cc1csc(SCC(=O)c2ccc(S(=O)(=O)N3CCOCC3)cc2)n1	PHOSPHO1 block 78
CC(Sc1nnc(COc2ccc3ccccc3c2)n1C)C(=O)O (stereo not given)	PHOSPHO1 block 76
CC1(c2nc3ccccc3[nH]2)CCC2=Nc3ccccc3CN21 (stereo not given)	none (no result: PHOSPHO1 block, PABP1 MLLE inh, eIF4H FP inh, AI-2 QS modul, PABP FP inh)
CCNC(=S)NNC(=O)C(c1ccccc1)c1ccccc1	none
Cc1nnc(NC(=O)c2ccccc2F)s1	none
COc1ccc(CC(=O)NCc2nnc(SCC(=O)Nc3ccccc3)n2C)cc1	none
C[n+]1ccc(C(=O)Nc2ccccc2Cl)cc1	PABP FP inh active
CC(C)CN1CCNC(=O)C1CC(=O)NCCCN1CCCc2ccccc21 (stereo not given)	PABP FP inh active
COC(CN1CCc2c(C)nc3c(C#N)cnn3c21)OC	none
CC(=O)Nc1ccc(SCC(=O)c2cc(C)n(Cc3cccs3)c2C)cc1	none
CN1OC[C@@H]2CN(Cc3ccc4c(c3)OCO4)[C@H](c3ccc(N4CCCCC4)cc3)C[C@@H]21	none (no result: PHOSPHO1 block, eIF4H FP inh, AI-2 QS modul, PABP FP inh)
CCOC1=C2[C@@H](CN(S(=O)(=O)c3ccc(C)cc3)[C@H]2c2ccccc2F)[C@H]2C(=O)N(C3CCCCC3)C(=O)[C@H]2C1	none (no result: PHOSPHO1 block, eIF4H FP inh, AI-2 QS modul, PABP FP inh)
O=C(Nc1ccc(C(O)c2ccccc2)cc1)[C@@H]1O[C@H](CO)[C@@H](O)[C@H]1O (stereo not given in full)	none (no result: PHOSPHO1 block, eIF4H FP inh, AI-2 QS modul, PABP FP inh)
Cc1c(O)ccc2cc(S(=O)(=O)c3ccccc3)c(=O)oc12	PABP1 MLLE inh 44
COc1ccc(NC(=O)CSc2nnc(CCC(=O)O)c(=O)n2N)cc1	PABP1 MLLE inh 46
CC(C)Cc1ccc(-c2ccc3nccn3c2)cc1	none (no result: PHOSPHO1 block, eIF4H FP inh, AI-2 QS modul, PABP FP inh)
C[C@@H](c1ccccc1)N1C[C@H](COCc2ccccc2)Oc2cc(N3CCC[C@@H]3CO)ccc2S1(=O)=O	none (no result: PHOSPHO1 block, PABP1 MLLE inh, eIF4H FP inh, AI-2 QS modul, PABP FP inh)
Cn1cnc([N+](=O)[O-])c1S(=O)(=O)Oc1ccc(Cl)cc1	PABP1 MLLE inh 41 (no result: PHOSPHO1 block, eIF4H FP inh, AI-2 QS modul, PABP FP inh)
COc1cccc(COC(=O)CSCC(=O)Nc2ccc(C)cc2)c1OC	none (no result: PHOSPHO1 block, eIF4H FP inh, AI-2 QS modul, PABP FP inh)
CC(=O)c1cc(C#N)c(SCc2ccncc2)nc1C	PHOSPHO1 block 69.4
C=CCSc1nc2sc3c(c2c(=O)n1CC)CCc1ccccc1-3	PHOSPHO1 block 87.0
COc1cc(/C=C2\SC(=S)N(c3cccnc3)C2=O)ccc1O	eIF4H FP inh 71.4
CCN(CC(=O)Nc1ccc(OC)cc1)C(=O)CSCc1c(C)noc1C	PABP1 MLLE inh 158 (no result: PHOSPHO1 block, eIF4H FP inh, AI-2 QS modul, PABP FP inh)
CCN(CC)S(=O)(=O)c1cccc(NC(=O)COC(=O)c2n[nH]c(=O)c3ccccc23)c1	PABP FP inh active
O=C(O)O	eIF4H FP inh 0.6 (no result: PABP1 MLLE inh, AI-2 QS modul, ABCB6 inh MLPCN)
CC1(C(=O)NS(=O)(=O)c2ccc(Br)cc2)CCN1C(=O)Cc1cccs1 (stereo not given)	none (no result: PHOSPHO1 block, eIF4H FP inh, AI-2 QS modul, PABP FP inh)
C/C(=N\NC(=O)c1ccccc1O)C1C(=O)c2ccccc2C1=O	none
C/C(N)=C(/C#N)C(=O)CSc1nc2ccc(C)cc2[nH]1	PHOSPHO1 block 72
CCN(CC)C(=O)CSc1nnc(-c2cc3ccccc3cc2O)n1CC	PHOSPHO1 block 62
CC(Cc1c[nH]c2ccccc12)C(=O)O (stereo not given)	PABP FP inh active
CCn1cc(C(=O)NC2CCCc3c2cnn3-c2cccc(C)c2C)cn1 (stereo not given)	ABCB6 inh MLPCN 65
CCN(c1ccc(NC(=O)CSc2nnc3nc(C)cc(C)n23)cc1)C(C)C	PHOSPHO1 block 73
Oc1ccc(/C=N/n2cc(-c3ccccc3)[nH]c2=S)cc1	PABP1 MLLE inh 43.5
CC1(C(=O)NS(=O)(=O)c2ccc(C#N)cc2)CCN1C(=O)c1cccc2ccccc12 (stereo not given)	none (no result: PHOSPHO1 block, eIF4H FP inh, AI-2 QS modul, PABP FP inh)
C=CCNC(=S)NNC(=O)c1ccc(OCC)cc1	none
CCC(=O)N1CCN(c2ccc(NC(=S)NC(=O)c3cccc([N+](=O)[O-])c3)cc2)CC1	PABP1 MLLE inh 43
CCCS(=O)(=O)c1c(S(=O)(=O)CCC)c2ccc(C(N)=O)cn2c1C(=O)c1ccc(OC)cc1	PHOSPHO1 block 60.1
C=CCSc1nnc(NC(=O)c2cn(CC)c3nc(C)ccc3c2=O)s1	PABP FP inh active
CCC(CC)C(=O)Nc1cc([N+](=O)[O-])ccc1F	none
Clc1ccc(C[n+]2csc3ccccc32)cc1	none (no result: AI-2 QS modul)
CCc1cccc2c(C(=O)CCl)c[nH]c12	none
Cc1ccc(S(=O)(=O)NCC2(c3ccccc3)CCOCC2)cc1	none
CCC(C)(C)C1CCc2c(sc(N)c2C(N)=O)C1 (stereo not given)	none
COc1cc(C(=O)NCCCc2nc3ccccc3n2Cc2cc(C)ccc2C)cc(OC)c1OC	none
Cc1ccc(Cn2cc(CN3CC(N4CCN(CCO)CC4)CS3(=O)=O)nn2)cc1 (stereo not given)	none (no result: PHOSPHO1 block, PABP1 MLLE inh, eIF4H FP inh, AI-2 QS modul, PABP FP inh)
CSc1ccc(CCNC(=O)CCc2nnc3ccc(N4CCCCC4)nn23)cc1	none
CCOC(=O)c1sc(=S)n(-c2ccccc2Cl)c1SC	PABP1 MLLE inh 39
COc1ccc(CN2C(=O)c3cccc4cccc(c34)C2c2nc3ccccc3[nH]2)cc1 (stereo not given)	none (no result: PHOSPHO1 block, PABP1 MLLE inh, eIF4H FP inh, AI-2 QS modul, PABP FP inh)
O=C(Nc1cccc2ncccc12)c1ccc([N+](=O)[O-])o1	AI-2 QS modul -108.6
O=[N+]([O-])c1ccc2nc(N3CCCC3)sc2c1	PABP FP inh active
CNc1ccc(Br)cc(C(=O)/C=C/c2ccc(OC)cc2)c1=O	none
CN(Cc1ccccc1)C(=O)C1(C)CCN1C(=O)Cc1ccc(Cl)cc1Cl (stereo not given)	none (no result: PHOSPHO1 block, eIF4H FP inh, AI-2 QS modul, PABP FP inh)
COc1ccc(C(O)c2nc(-c3cccc4cccnc34)cs2)cc1 (stereo not given)	none (no result: PHOSPHO1 block, eIF4H FP inh, AI-2 QS modul, PABP FP inh)

From PubChem BioAssay
